Laboratory results from PubChem BioAssay.
Values without a mark were called inactive. Calls of active or inactive are those of the source. Rule as the data show it: active = fold change permeability below about 0.7 or above about 1.3; inactive = in between. Residues, ends and D or L forms follow the SMILES beside them. *: point of attachment. Cbz = O=C(OCc1ccccc1)*

Test: compounds altering in vitro BBB leakiness – cell-based, FITC-avidin fluorescence, HTS, primary screen (AID 1963498); also: test concentration not given here
Conditions: brain endothelial barrier, actives lie on both sides

Compound | fold change permeability
CN(C)c1ccc(NCc2ccccn2)cc1 | 1.5 (active)
NC(=O)CC[C@H](N)C(=O)O | 0.8
C(=C\c1ccccc1)/CN1CCN(C(c2ccccc2)c2ccccc2)CC1 | 1.2
O=C(OC1C[C@@H]2CC3C[C@H](C1)N2CC3=O)c1c[nH]c2ccccc12 (some centres undefined) | 0.8
OC[C@H]1O[C@H]([S-])[C@H](O)[C@@H](O)[C@@H]1O.[Au+] | 1.5 (active)
CC(C)[C@H](NC(=O)OCc1ccccc1)C(=O)N[C@H](C=O)Cc1ccccc1 (Cbz-Val-Phe-aldehyde) | 1.4 (active)
CC(C)(C)NCC(O)c1ccc(O)c(CO)c1 (centres undefined) | 0.9
COc1ccccc1N1CCN(CCCNc2cc(=O)n(C)c(=O)n2C)CC1 | 1.4 (active)
Nn1nnc2ccccc21 | 0.9
O=C1NC(=O)C(c2ccccc2[N+](=O)[O-])=C1Nc1ccc(O)c(Cl)c1 | 1.4 (active)
O=c1[nH]c2ccccc2c2ccccc12 | 1
N#C/C(=C\c1ccc(-c2cc(Cl)ccc2Cl)o1)C(=O)Nc1cccc2ncccc12 | 2.1 (active)
O=C(O)[C@H]1NCCC[C@H]1C(=O)O | 1
Nc1cc(Cl)c(NC2=NCCN2)c(Cl)c1 | 1
CCCCN(Cc1ccccc1)C(=O)c1ccc(S(=O)(=O)Nc2ccccc2)cc1 | 1.8 (active)
CC(=O)O[C@H]1Cc2ccccc2N(C(N)=O)c2ccccc21 | 1.8 (active)
c1ccc(C2CN3CCSC3=N2)cc1 (centres undefined) | 1
CC(CN1c2ccccc2Sc2ccccc21)N(C)C (centres undefined) | 1.2
CCN(CC)CCOC(=O)C1(C2CCCCC2)CCCCC1 | 1.6 (active)
c1cnc(N2CCN(Cc3ccc4c(c3)OCO4)CC2)nc1 | 1

Compound | fold change permeability
COc1ccc(C2CNC(=O)C2)cc1OC1CCCC1 (centres undefined) | 1.1
CO/N=C(\C(=O)N[C@@H]1C(=O)N2C(C(=O)O)=C(COC(C)=O)CS[C@H]12)c1csc(N)n1 (stereo in doubt) | 0.8
O=C(Nc1ccncc1)c1cc([N+](=O)[O-])ccc1Cl | 1
COc1ccc(/C=C/C(=O)Nc2ccccc2C(=O)O)cc1OC | 1.4 (active)
Cn1c(=O)[nH]c2ncn(C)c2c1=O | 1.1
O=[N+]([O-])c1ccc(-c2nc(-c3ccc(F)cc3)c(-c3ccncc3)[nH]2)cc1 | 1.4 (active)
O=c1c(-c2ccc(O)cc2)coc2cc(O)cc(O)c12 | 0.8
COc1ccc(CCN(C)CCCC(C#N)(c2cc(OC)c(OC)c(OC)c2)C(C)C)cc1OC (centres undefined) | 0.9
NC(N)=NC(N)=Nc1ccccc1 | 0.9
CS(=O)(=O)Nc1ccc([N+](=O)[O-])cc1Oc1ccccc1 | 0.8
CN1CCc2cccc3c2[C@H]1Cc1ccc(O)c(O)c1-3 | 1
O=C(/C=C/c1ccc(O)c(O)c1)OCCc1ccccc1 | 1
O=C(O)c1ccccc1Nc1ccccc1 | 1
C=C1C[C@H]2[C@@H]3CCC4=CC(=O)CC[C@@H]4[C@H]3CC[C@]2(C)[C@@]1(OC(C)=O)C(C)=O | 1.1
COc1ccc(-n2c(SCc3nc(-c4ccc(C)cc4)no3)nnc2-c2ccncc2)cc1 | 0.8
NC(N)=N/N=C/c1c(Cl)cccc1Cl | 1
Cc1cc2c(s1)Nc1ccccc1N=C2N1CCN(C)CC1 | 0.7 (active)
NC(=O)c1cc[n+](CC2=C(C(=O)O)N3C(=O)[C@@H](NC(=O)[C@@H](c4ccccc4)S(=O)(=O)[O-])[C@H]3SC2)cc1 | 0.8
COc1ccccc1N1CCN(CC(O)COc2cccc3ccccc23)CC1 (centres undefined) | 0.8
